Screening data as filed in PubChem BioAssay.
ELG1 genotox: genotoxicity induction in ELG1-luciferase HEK293T cells; Potency, µM (top dose mostly 46 µM), without a hit: at the top dose activity change, positive = activation, usual class: activators; hit rate 1.3% among 330,000; AID 504466; HEK293T ELG1-luciferase reporter, luminescence, 16 h; further: % of control where 0% means no effect; nearly all actives have a fitted effect of over 60% in size
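After overnight (16 hr) compound treatment at 37 °C, ELG1-luciferase HEK293T cells were lysed with ONE-Glo; luminescence quantified 30 min later at room temperature.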
NPC1 promoter act: activates the NPC1 promoter; Huh7 NPC1 promoter luciferase reporter, 24 h; Potency, µM (doses to about 9.22 µM), for inactives: at the highest dose activation, most hits filed as activators; hit rate 2.4% among 320,000; further: % of control where 0% means no effect; nearly all actives have a fitted effect of over 60% in size
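Huh7 reporter cells (NPC1 promoter driving luciferase) are dosed with compound for 24 h at 37 °C, 5% CO2; luciferase detection reagent is then added and luminescence measured after 10 min at ambient temperature.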
SMN2 splice up: SMN2 splice variant enhancement; Potency, µM (highest dose often 46.1 µM), without a hit: at the top dose activity change, positive = activation, hits mostly activators; hit rate 2.8% among 210,000; AID 1458; HEK293 SMN2-luciferase splicing reporter, luminescence, 30-36 h; further: % of control where 0% means no effect; nearly all actives have a fitted effect of over 55% in size
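qHTS luciferase splicing reporter: luminescence rises when SMN2 exon 7 is included in transfected HEK293 cells. Compound exposure lasted 30-36 h at 37C, with 4.5 mM final sodium butyrate as control, followed by a ONE-Glo read.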
FLuc counter: firefly luciferase modulation, counter-screen for miR-21 project | purified FLuc, Km substrates, luminescence inhibition | hit rate 6.9% among 360,000 | P08659 | Potency, µM (doses to about 57.5 µM), for inactives: at the highest dose activity change, negative = inhibition, hits mostly inhibitors | AID 588342;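 further: plate controls were vehicle for no effect and reference inhibitor for full effect; nearly all actives have a fitted effect of over 55% in size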
Target sequence (P08659 whole entry, looked up): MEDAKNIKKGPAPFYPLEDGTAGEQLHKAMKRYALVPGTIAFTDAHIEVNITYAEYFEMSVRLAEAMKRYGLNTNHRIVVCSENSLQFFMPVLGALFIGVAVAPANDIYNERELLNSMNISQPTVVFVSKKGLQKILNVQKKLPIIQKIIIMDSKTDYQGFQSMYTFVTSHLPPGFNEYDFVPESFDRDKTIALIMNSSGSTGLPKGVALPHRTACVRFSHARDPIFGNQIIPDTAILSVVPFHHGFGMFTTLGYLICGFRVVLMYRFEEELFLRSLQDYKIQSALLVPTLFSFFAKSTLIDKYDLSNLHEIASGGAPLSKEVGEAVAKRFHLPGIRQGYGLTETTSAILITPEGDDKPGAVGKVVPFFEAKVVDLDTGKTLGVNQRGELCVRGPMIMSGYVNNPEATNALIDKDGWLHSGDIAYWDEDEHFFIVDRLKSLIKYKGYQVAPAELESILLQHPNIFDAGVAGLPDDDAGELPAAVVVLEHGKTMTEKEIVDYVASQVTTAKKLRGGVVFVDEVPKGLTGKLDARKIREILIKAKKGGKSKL
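Purified P. pyralis luciferase, 10 nM final, with Km-level 10 uM D-luciferin and 10 uM ATP in 50 mM Tris acetate pH 7.5, 10 mM Mg acetate, 0.01% Tween-20, 0.05% BSA; 6-point qHTS titration about 60 µM downward; luminescence read.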
Rab9 prom act: Rab9 promoter activation; Huh7 Rab9 promoter-luciferase reporter, luminescence, 24 h; Potency, µM (top dose mostly 9.22 µM), without a hit: at the top dose activation, negative = inhibition, usual class: activators; hit rate 2.8% among 320,000; further: % of control where 0% means no effect; nearly all actives have a fitted effect of over 60% in size
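Huh7 cells stably carrying a Rab9 promoter-luciferase reporter, 1500 cells per well in OP-MEM I with 10% FBS, treated with compound 24 hours at 37C. Luciferase activity read by luminescence after 10 minutes with Amplite reagent.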
Active calls of the source: *; ? = inconclusive; . = not tested or not shown; [ ] = another dose, or the depositor's remark. The list is not random: actives were taken first. Their share in the collection is about 7.5%. The call rests on the fitted dose curve; in most records, active means well fitted curve in the direction sought with a large enough effect; inconclusive means small, poorly fitted or top-dose-only effect, or another doubt; inactive means no such curve, though single readings can be large; an effect the other way counts as inactive or inconclusive. Potency means the concentration at half of the fitted maximal effect.

SMILES	ELG1 genotox	NPC1 promoter act	SMN2 splice up	FLuc counter	Rab9 prom act
O=C(Oc1coc(CSc2nnc(NC(=O)C3CC3)s2)cc1=O)c1c(F)cccc1F	-12.5%	-4.9%	-18.1%	?	-10.1%
Fc1ccccc1CSc1ccc(-c2ccco2)nn1	?	2.24µM*	17.8µM*	6.01µM*	1.58µM*
CCN(CC)C(=O)Cn1nnc(-c2ccc(S(C)(=O)=O)cc2)n1	-1.6%	0.0%	-4.0%	0.1%	1.4%
CCSc1ccc(-c2cccc([N+](=O)[O-])c2)nn1	?	?	?	?	3.16µM*
CCCCNC(=O)Nc1nc2ccc(CC)cc2s1	?	?	?	6.75µM*	?
COC(=O)c1cc2ccsc2n1Cc1ccccc1F	0.4%	0.6%	-5.5%	-1.0%	-4.9%
CCOC(=O)c1cccc(NC(=O)CCC(=O)N2CC(C)Oc3ccc(C)cc32)c1 (configuration not stated)	.	.	.	-7.6%	.
Cc1ccc2c(c1)cc1c(=O)n(CC(=O)NCCN3CCCC3)nc(C)n12	3.6%	2.4%	.	-4.3%	5.3%
COc1cc(/C=N/NC(=O)c2cc(-c3ccccc3)nc3ccccc23)cc(OC)c1O	-2.5%	-5.1%	.	23.9µM*	1.8%
Cc1ccc(/C=C2\SC(=O)N(CCNC(=O)C3CSC4(C)CCC(=O)N34)C2=O)cc1 (configuration not stated)	-1.3%	6.8%	.	19µM*	7.7%
CC#CCCCC(=O)Nc1cccc(C(=O)O)c1	12.0%	?	?	23.9µM*	3.16µM*
COc1ccc(N2CCN(C(=O)CNC(=O)c3cn(-c4ccccc4OC)c(=O)c4ccccc34)CC2)cc1	-3.3%	-3.6%	-3.0%	?	-4.9%
COc1ccc(-c2cc(C(=O)N3CCCCCC3)c3ccccc3n2)cc1	-1.1%	0.3%	.	6.75µM*	0.4%
O=C(Nc1ccc(Br)cn1)c1ccc2ccccc2c1	?	1.58µM*	.	1.9µM*	1.12µM*
C/C(=N\NC(=O)CSc1nc2ccccc2o1)c1cccc(O)c1	0.7%	1.7%	.	-12.7%	0.6%
COc1ccc(OC(=O)COc2cccc(C)c2)cc1	-2.3%	0.9%	.	15.1µM*	2.6%
Cc1cc(C)cc(-n2c(SCC(N)=O)nc3c(oc4ccccc43)c2=O)c1	.	.	0.1%	1.1%	.
NS(=O)(=O)c1ccc(NC(=S)NC(=O)c2ccc(-c3ccccc3)cc2)cc1	16.2%	-6.1%	-26.7%	-0.3%	0.3%
CCc1ccc(C2=CC(c3cccc(Br)c3)n3nnnc3N2)cc1 (configuration not stated)	.	.	.	3.3%	.
O=C(O)Cn1c(COc2ccc(Cl)cc2)nc2ccccc21	-0.3%	-1.6%	.	10.7µM*	1.8%
COc1ccccc1-c1nnc(SCC(=O)N2CCCCC2)o1	3.9%	28.2%	.	-10.1%	26.8%
S=C(Sc1ccc(Cl)cc1)Sc1ccc(Cl)cc1	11.8%	-43.5%	.	-11.4%	-66.6%
CCOc1cc(C2NN=C(c3ccccc3)S2)ccc1OCc1ccccc1Cl (configuration not stated)	?	?	157.8%	7.57µM*	?
Cc1ccc2c(c1)N[C@H](c1ccc(C(=O)O)cc1)c1cccn1-2	.	.	-30.0%[9.22 µM]	.	.
Nc1cccc(NP(=O)(c2ccccc2)c2ccccc2)c1	-2.0%	-0.2%	.	-0.1%	-0.9%
SMILES	ELG1 genotox	NPC1 promoter act	SMN2 splice up	FLuc counter	Rab9 prom act
CCCOc1cccc(C(=O)Nc2ccc(CN3CCOCC3)cc2)c1	-6.3%	12.7%	.	?	-1.3%
CC(NC(=O)CCCCCNC(=O)N1CCn2c1nc1ccccc12)c1ccccc1 (configuration not stated)	-7.7%	-3.7%	.	-0.7%	-4.6%
COc1ccc(OC)c2sc(N3CCCCC3)nc12	18.4µM*	28.8%	?	19µM*	21.5%
CCOC(=O)c1[nH]c(C)c(C(=O)Nc2ccc3c(c2)OCCO3)c1C	12.3%	12.1%	13.2%	?	10.1%
Cc1ccc(NC(=O)c2ccc3nsnc3c2)c(Cl)c1	?	0.501µM*	.	1.51µM*	0.316µM*
OCC1O[C@H]([S-])[C@H](O)[C@@H](O)[C@@H]1O.[Au+] (some centres not stated)	.	4.0%[46.1 µM]	.	.	-5.9%[46.1 µM]
Cc1c(Cl)cccc1-n1nnc(-c2nc(-c3ccc4c(c3)OCO4)no2)c1C	.	.	.	3.01µM*	.
Cc1ccc(Cn2c(C(=O)O)c(CNCc3ccccc3Cl)c3ccc(C)cc32)cc1	.	.	.	-8.2%	.
COc1ccc(/C=N/NC(=O)c2ccoc2C)cc1O	?	11.6%	?	?	24.2%
COc1ccc(OCc2cc(C(=O)N3CCSCC3)no2)c(Cl)c1	?	2.82µM*	.	10.7µM*	2.82µM*
Cc1ccc(P(=Nc2ccccc2)(N2CCOCC2)N2CCOCC2)o1	14.8%	-3.8%	.	-16.6%	0.2%
Clc1ccccc1CSc1cc2c(nn1)-c1ccccc1CC2	?	?	20µM*	5.36µM*	2.51µM*
CN1CCN(C(=O)CCN2C(=O)S/C(=C/c3ccc(Cl)cc3)C2=O)CC1	0.2%	5.7%	-1.2%	?	2.0%
O=C(c1cc2cc([N+](=O)[O-])ccc2oc1=O)N1CCN(c2ncccn2)CC1	-0.2%	0.0%	-4.5%	2.8%	-6.6%
Cc1sc(NC(=O)C2=COCCO2)nc1-c1ccc(F)cc1	4.0%	8.3%	.	?	11.0%
COc1ccc(-c2c(C)nn3c(NC4CCCC4)cc(C)nc23)cc1OC	-7.6%	-13.1%	.	-12.8%	-3.5%
CC(C)c1ccc(/C=N/NC(=O)c2cccc(Cl)c2)cc1	20.6µM*	2.82µM*	15.8µM*	2.69µM*	2.82µM*
COc1cccc(-c2oc3ccc(C)cc3c(=O)c2O)c1	.	.	10µM*	2.69µM*	.
COc1ccccc1-c1ccc(SCc2cccc(F)c2)nn1	7.0%	11.8%	22.8%	23.9µM*	19.0%
O=C(NC1CCCCC1)N1CCN(C(=O)c2ccco2)CC1	2.2%	-4.4%	8.3%	6.9%	0.5%
COc1ccc(-c2nc(CC(=O)O)cs2)cc1OC	7.8%	0.4%	7.0%	1.4%	-6.8%
O=C(NCCn1ccc2ccccc21)c1ccc(Cl)cc1	.	.	12.6µM*	21.3µM*	.
COc1cc2c(cc1NCc1ccc3c(c1)OCO3)oc1ccccc12	14.7%	25.7%	22.4µM*	?	-2.3%
O=C(Nc1ccc(Cl)cc1)C(Cl)C(=O)c1ccccc1 (configuration not stated)	?	2.4%	.	15.1µM*	16.9%
Clc1cccc(-n2ncc3c(Nc4ccc5c(c4)OCCO5)ncnc32)c1	.	.	.	13.5µM*	.
COc1ccc(OCc2cc(C(=O)N3CCCC(CO)C3)no2)c2ccccc12 (configuration not stated)	?	3.98µM*	.	8.49µM*	3.98µM*
